Drawing on PubChem BioAssay AID1662 (Broad Institute, 2009), this text covers inhibition for 90 compounds.

Among all 300,000 compounds or so, about 4,000 (1.3%) were called active. Many of the other results were omitted from the sample, so actives are more common in it than they were. Values without a mark were called inactive.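 Rule for the calls: active = mean replicate score, as percent of positive control median, at least 50; inconclusive = mean below 50 but one replicate at or above 50; inactive = mean and every replicate below 50.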

The nature of the experiment: S. pyogenes SKKanGAS growth inhibitors in kanamycin, primary screen, streptokinase expression inhibitor project, SKKanGAS strain, BacTiter-Glo luminescence (AID 1662).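 Note: strain carries kanamycin resistance gene driven by streptokinase promoter and grows in 40 µg/ml kanamycin; loss of luminescence reflects streptokinase promoter inhibition or plain growth inhibition; 0% = median of DMSO wells and 100% = positive control at its reference dose.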 The conditions noted are these: 6 h, at 7.5 µM, stronger effect = higher value.
For `O=C(O)c1cccc(N=NN2CCCCCC2)c1`, the inhibition is 5.53%.
On to `O=S(=O)(c1cc(Cl)ccc1Cl)N1CCN(Cc2ccco2)CC1`, for which the inhibition is 2.62%.
The value for `O=c1[nH]c(CSc2ccccc2)nc2c1oc1ccccc12` was -3.16%.
On to `Cc1cccc([C@@H]2[C@@H]3C(=O)N(Cc4ccccc4)C(=O)[C@@H]3[C@]3(Cc4ccc(Cl)cc4)C(=O)N(c4cccc(Cl)c4)C(=O)N23)c1`, for which the inhibition was -2.38%.
The value for `Cn1c(NC(=O)c2ccccc2)nc2ccccc21` was 51.2% (active).
With `Oc1ccc(C2Nc3cccc4cccc(c34)N2)cc1` the figure was 3.2%; with `COc1ccccc1CCNC(=O)c1c(C)nn(CC(C)C)c1Cl`, -0.777%; with `CCCCn1c(CCCNC(=O)CC)nc2ccccc21`, -0.548%.
The value for `COc1cccc(/C=N/NC(=O)c2[nH]nc3c2CCc2ccccc2-3)c1O` was 79% (active).
On to `CCC(C)C(=O)Nc1cc([N+](=O)[O-])ccc1Cl` (stereo not given), for which the inhibition is -5.67%.
With `COc1ccccc1/C=N/Nc1nc(C)c(C(C)=O)s1` the figure was -9.03%.
The value for `O=C(Cc1csc(Nc2nc(=S)[nH]c3ccccc23)n1)NCCCN1CCN(c2cccc(Cl)c2)CC1` was 67.8% (active); that for `Cc1ccc(C(=O)O)cc1NC(=O)c1ccc(Cn2nc(C)c(Cl)c2C)o1` was 5.19%; that for `Cc1cc(C)c(NC(=O)C[N+](C)(C)CC(O)COc2cccc3ccccc23)c(C)c1` (stereo not given) was 29%.
The value for `CC[C@H]1OC(=O)[C@H](C)[C@@H](O[C@H]2C[C@@](C)(OC)[C@@H](O)[C@H](C)O2)[C@H](C)[C@@H](O[C@@H]2O[C@H](C)C[C@H](N(C)C)[C@H]2O)[C@](C)(O)C[C@@H](C)[C@@H]2N[C@@H](COCCOC)O[C@H]([C@H]2C)[C@]1(C)O` was 106% (active); that for `CCCOc1ccc(-c2nc(N)n[nH]2)cc1` was -0.246%; that for `O=C(/C=C/c1ccco1)Nc1cccc(-c2nc3ccccc3[nH]2)c1` was 16.2%.
As for `CC(C)c1ccccc1OCC(O)CN(CC(O)COc1cccc2ccccc12)C(C)C` (stereo not given), the inhibition was 97.9% (active).
The value for `O=C(c1cccs1)N(Cc1cc2ccccc2[nH]c1=O)CC1CCCO1` (stereo not given) was -2.88%.
With `Cc1ccc(S(=O)(=O)N2CC(C)N(S(C)(=O)=O)C2)cc1` (stereo not given) the figure was -4.98%; with `CCOc1ccccc1Nc1ccc2nonc2c1[N+](=O)[O-]`, -0.208%; with `CCc1ccc2nc3sc(C(=O)Nc4nnc(CC)s4)c(N)c3cc2c1`, 95.3% (active).
With `c1ccc(-c2oc3ncnc(N4CCOCC4)c3c2-c2ccccc2)cc1` the figure was -2.29%.
`COCCN(C(=O)COC(=O)Cc1cccc(OC)c1)c1c(N)n(Cc2ccccc2)c(=O)[nH]c1=O`: the inhibition was -1.12%.
In the case of `COc1cc(N/C=C2\CC(=O)NC(C)=C2C#N)cc(OC)c1OC`, the inhibition was -0.282%.
The value for `Cc1ccc(S(=O)(=O)N2CCC(C(=O)OCC(=O)N(C)c3ccccc3)CC2)cc1C` was -2.14%; that for `Cc1ccc(-c2ccc(=O)n(Cc3ccc(F)cc3Cl)n2)cc1` was 12.7%.
With `Cc1ccc(-n2[nH]c(C)c(/C=N/NC(=O)c3cccc([N+](=O)[O-])c3)c2=O)cc1C` the figure was 91.5% (active); with `CC(NS(=O)(=O)c1ccc(Br)cc1)C(=O)NCC1CCCO1` (stereo not given), -0.664%; with `C/C(=N\NC(=O)c1cccc([N+](=O)[O-])c1)c1cccnc1`, -2.34%.
The value for `O=S(=O)(NCC1CC1)c1ccc(F)c(Cl)c1` was -1.69%.
`COc1ccccc1/C=N\Nc1cc(C)nc(-n2nc(C)cc2C)n1`: the inhibition is 101% (active).
With `Cc1ccc(Nc2nc(-c3ccc(O)cc3O)cs2)nc1` the figure was 20.8%; with `Cc1ccccc1NCC(=O)N/N=C\c1ccc([N+](=O)[O-])s1`, 7.47%.
With `Cc1ccc(C2Nc3cccc4cccc(c34)N2)cc1` the figure was 9.05%.
With `COc1cc2cc(C(=O)N/N=C/c3cccc(OC)c3OC)[nH]c2cc1OC` the figure was 2.92%; with `Cn1nc(-c2ccccc2)c(CSc2cccc(Cl)c2)c1Cl`, 61.6% (active).
`CCOc1ccc(CN(C)C(=O)c2ccc(=O)[nH]c2)cc1`: the inhibition is 1.34%.
With `COc1ccc2nc(NC(=O)c3ccc(Br)s3)sc2c1` the figure was 38.2%; with `O=C(O)/C=C/c1cn(Cc2ccccc2)nc1-c1cccs1`, 8.13%; with `COc1ccccc1Oc1nc(-c2cccnc2)nc2ccccc12`, 5.74%.
The value for `CCN(CC)c1ccc(S(=O)(=O)N2CCCCC2)cc1NC(=O)C1=COCCO1` was -12%; that for `COc1ccc2nc(NC(=O)NC3CCCCC3)sc2c1` was -5.74%.
With `CN(c1cccc(NC(=O)Nc2ccc(Cl)cc2)c1)S(C)(=O)=O` the figure was -13.9%.
Turning to `CNC(=S)N/N=C/c1cn(Cc2ccc(C)cc2)c2ccccc12`, the inhibition was 53.8% (active).
For `COc1cccc(/C=N/Nc2ncc(C(F)(F)F)cc2Cl)c1O`, the inhibition was 95.9% (active).
On to `Cc1nn2c(NCCN(C)C)c3c(nc2c1-c1ccccc1)CCC3`, for which the inhibition was 6.41%.
The value for `Cn1cccc1C(=O)N1CCc2ccccc2C1` was 10.2%.
The value for `N#C/C(=C(/O)COc1cccc2ccccc12)c1nc2ccccc2[nH]1` was 7.13%.
The value for `Cc1cccc(NC(=O)C2CCN(C(=O)NC3CCCCC3)CC2)c1` was 3.22%.
For the compound `O=C(Nc1ccccc1F)c1ccc2c(c1)OCO2`, the inhibition is 2.8%.
The value for `CC(C)(C)N1C(=O)[C@H]2[C@@H](c3ccc(Br)cc3)N3C(=O)N(c4cccc(Cl)c4)C(=O)[C@@]3(C)[C@H]2C1=O` was -0.18%.
With `O=C(Nc1ccc(Cl)c(Cl)c1)N1CC=C(c2ccccc2)CC1` the figure was 58.4% (active); with `Cc1cc(Cl)c2oc(C(=O)NC(C)c3ccncn3)c(C)c2c1` (stereo not given), -5.52%; with `COc1ccccc1NC(=O)CSc1nc2sc(C)c(C)c2c(=O)n1Cc1ccco1`, 52.6% (active).
On to `COc1cc(/C=C2\CCCc3c2nc2ccccc2c3C(=O)O)cc(Cl)c1O`, for which the inhibition was 15.8%.
In the case of `CC1CCCN(S(=O)(=O)c2ccc(C(=O)Nc3nnc(-c4ccncc4)o3)cc2)C1` (stereo not given), the inhibition is 20.4%.
Turning to `O=C1CCCc2c1nc(-c1cccc(Cl)c1)n2O`, the inhibition was -3.24%.
`Cc1ccc(C(=O)Nc2nnc(C3=COCCO3)o2)cc1C`: the inhibition is 85.9% (active).
With `O=C(Nc1ccccc1Cl)Nc1cccc2cccnc12` the figure was -4.43%.
The value for `CC1(C)C=C2[C@H]3CC[C@@H]4[C@@]5(C)CCC(=O)C(C)(C)[C@@H]5CC[C@@]4(C)[C@]3(C)CC[C@@]2(C(=O)O)CC1` was 96.7% (active).
The value for `O=C(N/N=C/c1ccc(O)cc1)/C(=C/c1ccc([N+](=O)[O-])cc1)NC(=O)c1ccccc1` was -0.983%.
As to `CCOc1[nH]n(-c2ccc(Cl)cc2)c(=O)c1C=Nc1ccc(O)cc1`, the inhibition is 2.84%.
Regarding `CCOC(=O)c1c(-c2ccccc2)oc2cc(Br)c(O)cc12`, the inhibition was 12.5%.
As to `Cc1cccc(NC(=O)Nc2nnc(-c3ccccc3)o2)c1`, the inhibition was 15%.
With `O=C(COC(=O)c1cccc(Br)c1)Nc1cccc2c1C(=O)c1ccccc1C2=O` the figure was -1.24%; with `CC(=O)Nc1ccc(NC(=O)C(C)n2c3ccccc3c3nc(=O)cc(C)n32)cc1` (stereo not given), 3.43%; with `Cc1sc2nc(SCC(N)=O)n(C)c(=O)c2c1C`, -2.36%.
For `CC(=O)Nc1cccc(C(=O)OCC(=O)Nc2nnc(-c3ccccc3)o2)c1`, the inhibition is 13.3%.
With `COc1ccc(C(=O)NC(=S)NNC(=O)CCc2ccccc2)cc1` the figure was 9.14%; with `CCCCCCCCCCCCN1[C@@H](CC(C)=O)c2cc(F)cc(F)c2S1(=O)=O`, 18.6%.
With `O=C(CN1C(=O)/C(=C\c2ccccc2F)SC1=S)Nc1nc2ccccc2s1` the figure was 94.2% (active); with `CC(C)CCNC(=O)CCNS(=O)(=O)c1ccc(Cl)cc1`, -4.22%.
With `CCCC(CCC(=O)OC)(C(=O)OCC)c1csc(N)n1` (stereo not given) the figure was -8.11%; with `O=C(Nc1cccc(C(F)(F)F)c1)c1ccc(N2CCNCC2)c([N+](=O)[O-])c1`, -0.102%.
As for `CCOC(=O)C(C)n1cnc2sc(C)c(C)c2c1=O` (stereo not given), the inhibition is 2.1%.
The value for `Clc1cccc(N=C2NN=C(c3ccc4c(c3)OCCO4)CS2)c1` was 21.6%; that for `NC(=O)c1ccc(NC(=O)COC(=O)c2c3c(nc4ccccc24)/C(=C\c2ccc4c(c2)OCO4)CCC3)cc1` was 64% (active).
With `CC(=O)Nc1nc2ccccc2n1Cc1ccc(C)cc1` the figure was 24.3%.
The value for `O=C(NC1CCN(C(=S)NCc2ccco2)CC1)c1ccc(F)cc1` was 13.3%.
Consider `COc1ccccc1C(C)NC(=O)Cc1ccsc1` (stereo not given), for which the inhibition was 5.44%.
The value for `CCOC(=O)NNc1cc(C(F)(F)F)ccn1` was 0.731%.
As to `COC(=O)c1ccc(C(=O)OC)c(NC(=S)N2CCN(c3cc(Cl)ccc3C)CC2)c1`, the inhibition is 14.5%.
The value for `O=C(COC(=O)c1ccccc1SCC(=O)N1CCCC1)Nc1ccccc1OC(F)F` was 34%; that for `O=C(COC(=O)CSc1nnc(-c2ccc(Cl)cc2)o1)Nc1cc(Cl)cc(Cl)c1` was 3.37%.
The value for `COc1ccc(OC)c(S(=O)(=O)Nc2cccc(-c3ccc4nncn4n3)c2)c1` was -5.29%.
The value for `O=C1Cc2ccccc2Sc2ccc(Cl)cc21` was 75% (active).
With `CCCCCCCCCCCCN1C(=O)CSC1c1cccnc1` (stereo not given), the inhibition is 49.9% (active).
Regarding `O=C(c1cc2c(s1)CCC2)N1CCN(c2ccccc2)CC1`, the inhibition is 3.4%.
The value for `Cc1noc(C)c1CSCC(=O)Nc1nc2ccc(Oc3ccccc3)cc2s1` was 51.3% (active).
